Experimental data published in PubChem BioAssay AID651604 (The Scripps Research Institute Molecular Screening Center, 2012).
Out of some 1,500 compounds screened, about 1,400 (93%) were called active. Cut-off read from the data, not from the text of the source: active = inhibition above about 9.5%; inactive = the rest. So high a share suggests a set chosen from earlier hits. Not all results are given here.

test: binders of control antibody PGV04, counter-screen for PG9 antibody binder project, biochemical, TR-FRET, distinct HIV envelope site (AID 651604); conditions: TR-FRET PGV04 antibody-gp120 binding, at 6.7 µM, active compounds read high

Row | SMILES | inhibition
1 | N#CC1=C(N)Oc2c(c(=O)oc3ccccc23)C1c1ccccc1OC(=O)c1cccs1 (configuration not stated) | 28% (active)
2 | CCN(CC)C(=O)c1ccc(NC(=O)c2sccc2-c2ccccc2)cc1 | 25.4% (active)
